Test [1] deals with Transcription factor E2F1 (Homo sapiens) (UniProt Q01094). Nature of the test: ATG_E2F_CIS: Attagene CIS-FACTORIAL HepG2 Assay for human E2F Transcription Factor 1 (AID 2282935). As to conditions: HepG2 Attagene cis-reporter, E2F reporter RNA transcripts; actives raise or lower the signal. In outline: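 First, HepG2 cells were transfected with reporter transcription units. Next, they were dosed for 24 h. Then RNA was isolated, converted to cDNA, PCR-amplified, FAM-labeled, HpaI-digested and analyzed by capillary electrophoresis.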

Test [2] can be described thus: ATG_E_Box_CIS: Attagene CIS-FACTORIAL HepG2 Assay for human Enhancer Box (E-box) (AID 2282936). The following applies: HepG2 E-box cis-reporter transcription, actives raise or lower the signal. In short, it runs like this:
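Endogenous transcription factor activity was sensed in human HepG2 liver cells through transfected cis-promoter reporter units. After 24 h of dosing, total RNA was reverse-transcribed and reporter cDNA resolved by capillary electrophoresis.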

Test [3] is described as follows: ATG_M_61_CIS: Attagene CIS-FACTORIAL HepG2 Assay for M61 Transcription Factor (Internal Marker) (AID 2282937). The following applies: HepG2 Attagene CIS-FACTORIAL M61 internal marker reporter; actives raise or lower the signal. In short, it runs like this:
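Readout is reporter mRNA by RT-PCR, fluorescent primer extension and capillary electrophoresis, with gain or loss fitted relative to DMSO. Transfected HepG2 cells carrying endogenous-TF-driven cis reporters were exposed to chemicals for 24 hours.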

Test [4] in a line: ATG_EGR_CIS: Attagene CIS-FACTORIAL HepG2 Assay for human Early Growth Response 1 (EGR1) (AID 2282938). As to conditions: HepG2 Attagene CIS-FACTORIAL EGR reporter mRNA; actives raise or lower the signal. In outline:
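After 24 h compound exposure, RNA from reporter-transfected HepG2 cells was reverse-transcribed, PCR-amplified, fluorescently labelled and resolved by capillary electrophoresis. EGR1 reporter transcript changes, up or down, were fitted against DMSO, reflecting endogenous transcription-factor activity.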

Test [5] in a line: ATG_M_19_CIS: Attagene CIS-FACTORIAL HepG2 Assay for M19 Transcription Factor (Internal Marker) (AID 2282939). The following applies: HepG2 Attagene CIS-FACTORIAL M19 internal marker reporter; actives raise or lower the signal. In short, it runs like this: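 Readout: fluorescent reporter-transcript fragments by capillary electrophoresis after RT-PCR. Human HepG2 liver cells carried transfected MRTU constructs reporting endogenous transcription-factor activity; exposure 24 h. Gain or loss of signal fitted relative to DMSO.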

Test [6] in a line: ATG_ERE_CIS: Attagene CIS-FACTORIAL HepG2 Assay for Estrogen Response Element (ERE) (AID 2282940). As to conditions: HepG2 ERE cis-reporter, Attagene RNA transcript; actives raise or lower the signal. In short, it runs like this: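 Readout: reporter mRNA induction by RT-PCR, FAM-labelled primer extension, HpaI digestion and capillary electrophoresis, 24 h after dosing transfected HepG2 cells. Endogenous transcription factors act on cis-element-regulated reporters. Gain or loss fitted against DMSO.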

Test [7] is described as follows: ATG_Ets_CIS: Attagene CIS-FACTORIAL HepG2 Assay for human Erythroblast Transformation Specific (ETS) (AID 2282941). The following applies: HepG2 ETS cis-reporter transcription, actives raise or lower the signal. In outline:
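Multiplexed reporter transcript profiling: HepG2, 24 h treatment, total RNA to cDNA, PCR, 6-FAM labelling, HpaI cut, capillary electrophoresis. Gain- or loss-of-signal fitted against DMSO.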

The target in test [8] is Hepatocyte nuclear factor 3-beta (Homo sapiens) (UniProt Q9Y261). In words: ATG_FoxA2_CIS: Attagene CIS-FACTORIAL HepG2 Assay for human Forkhead box A2 (FOXA2) (AID 2282942). As to conditions: HepG2 cis-reporter transcription factor activity, 24 h; actives raise or lower the signal. In short, it runs like this:
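Endogenous transcription factor activity is captured via cis-element-driven reporter transcripts in transfected HepG2. Total RNA taken at 24 h post-dosing; labelled RT-PCR products resolved by capillary electrophoresis. Gain or loss fitted versus DMSO.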

Test [9] can be described thus: ATG_FoxO_CIS: Attagene CIS-FACTORIAL HepG2 Assay for human Forkhead box O (FoxO) (AID 2282943). As to conditions: HepG2 Attagene cis-reporter, FoxO element, mRNA; actives raise or lower the signal. In outline: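 HepG2 cells transiently transfected with cis-promoter-driven multiple reporter transcription units; 24 h after chemical dosing, reporter mRNA quantified by RT-PCR, fluorescent primer extension, HpaI digestion and capillary electrophoresis. Bidirectional fitting versus DMSO baseline.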

The nature of test [10]: ATG_GATA_CIS: Attagene CIS-FACTORIAL HepG2 Assay for human GATA Binding Protein (AID 2282944). As to conditions: HepG2 GATA cis-element reporter, Attagene multiplex mRNA; actives raise or lower the signal. In short, it runs like this: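 Read-out: fluorescent reporter mRNA fragments resolved by capillary electrophoresis after RT-PCR. Human liver HepG2 cells carried transiently transfected cis-regulated reporter constructs; chemicals incubated 24 h; gain or loss of signal fitted relative to DMSO.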

The nature of test [11]: ATG_GLI_CIS: Attagene CIS-FACTORIAL HepG2 Assay for human Zinc Finger Protein GLI1 (AID 2282945). As to conditions: HepG2, Attagene cis-factorial reporter mRNA, GLI element; actives raise or lower the signal. In outline:
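HepG2 cells transiently transfected with cis-promoter multiplexed reporter units report endogenous transcription factor activity. After 24 h chemical exposure, reporter mRNA was quantified by RT-PCR, 6-FAM labelling, HpaI digestion and capillary electrophoresis, with bidirectional fitting against DMSO.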

Test [12] concerns the target Bile acid receptor (Homo sapiens) (UniProt Q96RI1). In words: ATG_IR1_CIS: Attagene CIS-FACTORIAL HepG2 Assay for human Nuclear Receptor Subfamily 1 Group H Member 4 (NR1H4), IR1 submotif (AID 2282946). The following applies: IR1 reporter transcription, actives raise or lower the signal. In short, it runs like this: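 Readout: reporter transcript levels by RT-PCR with fluorescent capillary electrophoresis, from HepG2 cells transiently transfected with multiplexed cis-regulated reporters and dosed 24 h. Gain- or loss-of-signal fitted versus DMSO negative control.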

Test [13] is described as follows: ATG_GRE_CIS: Attagene CIS-FACTORIAL HepG2 Assay for human Glucocorticoid Response Elements (GRE) (AID 2282947). The following applies: HepG2 GRE cis-reporter, Attagene multiplex mRNA; actives raise or lower the signal. In outline:
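Cells (HepG2) bearing transfected cis-promoter reporter transcription units were treated with chemical for 24 hours. Reporter mRNA was measured via RT-PCR with capillary electrophoresis, and activity was fitted in both directions relative to DMSO.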

Test [14] in a line: ATG_ISRE_CIS: Attagene CIS-FACTORIAL HepG2 Assay for human Interferon Regulatory Factor 1 (IRF1) binding to an Interferon-Stimulated Response Element (ISRE) (AID 2282948). The following applies: HepG2 ISRE cis-reporter (Attagene), mRNA transcription readout; actives raise or lower the signal. In outline: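 Signal reflects induction or loss of ISRE-linked reporter mRNA in transiently transfected HepG2 cells after a 24 h treatment, detected by fluorescent RT-PCR fragments on capillary electrophoresis and normalised to DMSO.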

The nature of test [15]: ATG_M_32_CIS: Attagene CIS-FACTORIAL HepG2 Assay for M32 Transcription Factor (Internal Marker) (AID 2282949).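 Also: background control marker of the multiplexed CIS panel rather than a real target.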 The following applies: HepG2 Attagene cis-factorial M32 reporter, mRNA; actives raise or lower the signal. In short, it runs like this:
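HepG2 transfectants (cis-regulated reporter transcription units) dosed 24 h. Reporter mRNA by RT-PCR plus CE, analysed as gain or loss relative to DMSO.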

The nature of test [16]: ATG_M_06_CIS: Attagene CIS-FACTORIAL HepG2 Assay for M06 Transcription Factor (Internal Marker) (AID 2282950). As to conditions: HepG2 Attagene CIS-FACTORIAL M06 internal marker reporter; actives raise or lower the signal. In outline:
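Terse: HepG2, transient MRTU transfection (FuGene 6), 24 h dosing; total RNA, oligo(dT) RT, PCR, FAM label, HpaI cut, capillary electrophoresis; bidirectional fit vs DMSO baseline; background-control endpoint.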

Test [17] concerns the target Hypoxia-inducible factor 1-alpha (Homo sapiens) (UniProt Q16665). In words: ATG_HIF1a_CIS: Attagene CIS-FACTORIAL HepG2 Assay for human Hypoxia Inducible Factor 1 (HIF1A) (AID 2282951). As to conditions: HepG2 Attagene cis-factorial HIF1a reporter transcription; actives raise or lower the signal. In short, it runs like this:
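Activity is fitted in both directions relative to DMSO. Reporter transcripts are read by RT-PCR, fluorescent primer extension and capillary electrophoresis after 24 h chemical treatment. The cells are HepG2 carrying transiently transfected cis-element-driven reporter units responding to endogenous factors.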

The target of test [18] is Hepatocyte nuclear factor 6 (Homo sapiens) (UniProt Q9UBC0). In words: ATG_HNF6_CIS: Attagene CIS-FACTORIAL HepG2 Assay for human Hepatocyte Nuclear Factor 6 (HNF6) (AID 2282952). As to conditions: HepG2 Attagene cis-factorial HNF6 reporter transcription; actives raise or lower the signal. In outline: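 Activity values derive from bidirectional fitting against DMSO of reporter mRNA levels, measured by capillary electrophoresis of labelled RT-PCR products from HepG2 cells exposed 24 h.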

For test [19], the target named is Heat shock factor protein 1 (Homo sapiens) (UniProt Q00613). In words: ATG_HSE_CIS: Attagene CIS-FACTORIAL HepG2 Assay for human Heat Shock Transcription Factor 1 (HSE) (AID 2282953). As to conditions: HepG2 HSE cis-reporter, Attagene RNA transcription; actives raise or lower the signal. In outline:
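Read-out: fluorescence of reporter-specific RT-PCR fragments separated by capillary electrophoresis. HepG2 carrying transfected cis-element reporter units; 24 h dosing; activity fitted in both directions relative to DMSO baseline.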

Test [20] in a line: ATG_MRE_CIS: Attagene CIS-FACTORIAL HepG2 Assay for human Metal Responsive Element (MRE) (AID 2282954). As to conditions: HepG2 MRE cis-reporter transcription, Attagene multiplex; actives raise or lower the signal. In short, it runs like this:
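Cells were transfected with cis-promoter reporter transcription units, then dosed for 24 h. RNA was reverse-transcribed, amplified, fluorescently labelled and resolved by capillary electrophoresis, and activity was fitted in both directions relative to DMSO.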

Activity calls are given as the source filed them. The calls were made as follows: active = hit-call score of the fitted dose curve at least 0.9, where 1 is the maximum; inactive = score below 0.9.

Outcome and AC50 data for 7 compounds are collected here from PubChem BioAssay (EPA / NIEHS).

Chain of Heat shock factor protein 1 (Homo sapiens) (Q00613 whole entry, looked up, the tested form may be a part): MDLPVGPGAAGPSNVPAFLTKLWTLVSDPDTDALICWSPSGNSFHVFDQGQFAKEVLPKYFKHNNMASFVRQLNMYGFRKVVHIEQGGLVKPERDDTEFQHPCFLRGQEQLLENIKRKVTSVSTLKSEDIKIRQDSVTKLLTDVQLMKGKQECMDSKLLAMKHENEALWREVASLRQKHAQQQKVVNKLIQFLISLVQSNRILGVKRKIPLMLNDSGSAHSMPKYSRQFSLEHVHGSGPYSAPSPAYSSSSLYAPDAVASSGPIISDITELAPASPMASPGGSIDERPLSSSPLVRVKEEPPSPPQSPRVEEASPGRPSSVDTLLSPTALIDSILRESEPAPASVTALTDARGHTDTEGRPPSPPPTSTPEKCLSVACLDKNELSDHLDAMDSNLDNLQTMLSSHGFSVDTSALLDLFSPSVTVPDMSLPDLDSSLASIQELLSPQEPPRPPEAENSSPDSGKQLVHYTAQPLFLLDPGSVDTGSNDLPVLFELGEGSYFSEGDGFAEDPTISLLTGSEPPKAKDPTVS
Chain of Transcription factor E2F1 (Homo sapiens) (Q01094 whole entry, looked up): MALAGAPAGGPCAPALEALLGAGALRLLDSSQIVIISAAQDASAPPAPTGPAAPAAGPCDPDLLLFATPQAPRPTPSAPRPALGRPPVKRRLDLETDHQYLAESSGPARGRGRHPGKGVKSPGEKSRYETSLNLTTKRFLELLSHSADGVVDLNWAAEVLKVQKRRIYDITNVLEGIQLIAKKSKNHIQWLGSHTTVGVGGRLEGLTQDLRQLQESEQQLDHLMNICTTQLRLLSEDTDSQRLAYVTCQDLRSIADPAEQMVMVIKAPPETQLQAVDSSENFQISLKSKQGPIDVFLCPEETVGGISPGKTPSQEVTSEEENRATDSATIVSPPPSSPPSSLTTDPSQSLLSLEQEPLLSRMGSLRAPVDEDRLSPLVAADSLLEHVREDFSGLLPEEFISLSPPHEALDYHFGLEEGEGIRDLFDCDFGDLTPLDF
Chain of Hepatocyte nuclear factor 6 (Homo sapiens) (Q9UBC0 whole entry, looked up): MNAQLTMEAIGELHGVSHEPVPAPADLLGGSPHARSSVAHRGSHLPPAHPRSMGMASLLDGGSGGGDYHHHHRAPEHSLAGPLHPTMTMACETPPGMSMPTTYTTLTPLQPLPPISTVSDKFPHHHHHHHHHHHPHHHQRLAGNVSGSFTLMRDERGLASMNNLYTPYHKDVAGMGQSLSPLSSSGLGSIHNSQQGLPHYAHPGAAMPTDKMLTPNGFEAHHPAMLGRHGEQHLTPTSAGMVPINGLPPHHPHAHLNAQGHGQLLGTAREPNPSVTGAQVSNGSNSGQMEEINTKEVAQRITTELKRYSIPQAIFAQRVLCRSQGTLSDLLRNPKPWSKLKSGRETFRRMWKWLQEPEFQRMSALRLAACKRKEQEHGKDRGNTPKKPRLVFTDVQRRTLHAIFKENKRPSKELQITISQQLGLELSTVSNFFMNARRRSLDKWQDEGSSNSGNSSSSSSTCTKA
Chain of Hepatocyte nuclear factor 3-beta (Homo sapiens) (Q9Y261 whole entry, looked up): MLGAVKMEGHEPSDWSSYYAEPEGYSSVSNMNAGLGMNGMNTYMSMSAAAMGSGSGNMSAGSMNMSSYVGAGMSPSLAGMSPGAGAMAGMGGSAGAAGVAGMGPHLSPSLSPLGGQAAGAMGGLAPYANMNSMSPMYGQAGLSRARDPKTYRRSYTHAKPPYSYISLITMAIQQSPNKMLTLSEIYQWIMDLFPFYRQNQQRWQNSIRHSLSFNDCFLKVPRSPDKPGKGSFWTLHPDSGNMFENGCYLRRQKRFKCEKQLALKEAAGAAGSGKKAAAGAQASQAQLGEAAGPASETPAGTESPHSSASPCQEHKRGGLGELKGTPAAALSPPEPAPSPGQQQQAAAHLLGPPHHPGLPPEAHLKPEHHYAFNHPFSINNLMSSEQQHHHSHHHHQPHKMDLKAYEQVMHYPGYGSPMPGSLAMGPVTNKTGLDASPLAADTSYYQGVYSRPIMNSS
Chain of Hypoxia-inducible factor 1-alpha (Homo sapiens) (Q16665 whole entry, looked up): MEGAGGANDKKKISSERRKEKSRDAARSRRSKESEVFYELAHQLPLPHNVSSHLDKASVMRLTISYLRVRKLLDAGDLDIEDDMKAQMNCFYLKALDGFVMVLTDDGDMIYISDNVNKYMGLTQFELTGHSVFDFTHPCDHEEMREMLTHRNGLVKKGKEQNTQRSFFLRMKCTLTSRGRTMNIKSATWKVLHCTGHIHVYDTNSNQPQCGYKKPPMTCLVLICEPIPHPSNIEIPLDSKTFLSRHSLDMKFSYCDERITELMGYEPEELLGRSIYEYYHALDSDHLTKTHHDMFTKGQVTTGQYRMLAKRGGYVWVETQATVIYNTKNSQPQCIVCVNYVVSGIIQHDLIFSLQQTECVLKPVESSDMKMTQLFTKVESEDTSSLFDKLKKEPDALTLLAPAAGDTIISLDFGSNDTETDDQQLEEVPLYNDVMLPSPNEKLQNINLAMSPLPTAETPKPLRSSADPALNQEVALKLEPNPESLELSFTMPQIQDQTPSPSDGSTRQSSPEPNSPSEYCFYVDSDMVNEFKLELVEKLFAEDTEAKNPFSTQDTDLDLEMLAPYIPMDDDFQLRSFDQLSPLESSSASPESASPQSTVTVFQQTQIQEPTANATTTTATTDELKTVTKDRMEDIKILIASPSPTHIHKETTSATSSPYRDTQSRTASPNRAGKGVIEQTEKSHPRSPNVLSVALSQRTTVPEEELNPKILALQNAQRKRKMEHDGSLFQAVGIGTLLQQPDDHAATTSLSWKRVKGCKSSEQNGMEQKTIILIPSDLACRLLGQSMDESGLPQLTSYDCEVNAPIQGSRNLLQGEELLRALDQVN
Chain of Bile acid receptor (Homo sapiens) (Q96RI1 whole entry, looked up): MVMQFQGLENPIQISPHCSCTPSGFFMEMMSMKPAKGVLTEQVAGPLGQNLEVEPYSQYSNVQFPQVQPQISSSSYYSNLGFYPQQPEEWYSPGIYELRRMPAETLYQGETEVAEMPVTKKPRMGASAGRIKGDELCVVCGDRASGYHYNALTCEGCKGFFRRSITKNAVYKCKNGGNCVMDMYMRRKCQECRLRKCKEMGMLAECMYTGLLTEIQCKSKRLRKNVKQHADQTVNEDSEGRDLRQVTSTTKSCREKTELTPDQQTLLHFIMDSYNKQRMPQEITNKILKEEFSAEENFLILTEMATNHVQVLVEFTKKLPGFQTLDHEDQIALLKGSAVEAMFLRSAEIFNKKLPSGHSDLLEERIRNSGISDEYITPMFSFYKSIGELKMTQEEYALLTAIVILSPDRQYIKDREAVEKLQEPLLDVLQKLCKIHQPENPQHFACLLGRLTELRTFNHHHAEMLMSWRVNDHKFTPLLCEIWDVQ

One may read the AC50 as the midpoint of the concentration-response curve, whichever way the signal moves. Turning to `CCOP(=S)(OCC)SCSc1ccc(Cl)cc1`, the call in [1], in test [2], in test [3], in test [4], in [5] and in test [7] was inactive. Moreover, the result in [8], in test [9], in [10], in [11], in test [12] and in [13] was inactive. The result in [14], in test [15], in test [16], in test [17], in [18] and in test [19] was inactive. For the same compound, in test [20], the compound was called inactive. In test [6], the AC50 is 4.21 µM (active).

Take `CC(O)C#N` (stereo not drawn): the compound was classed as inactive in [1], in test [2], in test [3], in test [4], in test [5] and in test [6]. Moreover, the compound was classed as inactive in test [7], in test [8], in [9], in test [10], in test [11] and in [12]. In addition, the compound was called inactive in [13], in test [14], in [15], in test [16], in test [17] and in [18]. The compound was classed as inactive in test [19] and in test [20].

For the compound `CCN(CC)C1CCCCC1`, the compound was called inactive in test [1], in [2], in test [3], in test [4], in test [5] and in [6]. For the same compound, the result in test [7], in test [8], in test [9], in [10], in test [11] and in test [12] was inactive. Moreover, the outcome in test [13], in test [14], in test [15], in test [16], in test [17] and in [18] was inactive. In addition, the compound was classed as inactive in test [19] and in test [20].

With `CC(Cl)CN(C)C` (stereo not drawn), the compound was classed as inactive in [1], in test [2], in test [3], in [4], in [5] and in test [6]. In addition, the result in test [7], in [8], in test [9], in test [10], in test [11] and in [12] was inactive. Further, the outcome in test [13], in test [14], in [15], in test [16], in test [17] and in test [18] was inactive. In addition, in test [20], the outcome was inactive.

In the case of `O=C(CBr)OCc1ccccc1`, the outcome in test [1], in [2], in test [3], in test [4], in test [5] and in [7] was inactive. Further, the result in [8], in test [9], in test [10], in [11], in [12] and in test [13] was inactive. Besides, the result in [14], in test [15], in test [16], in test [17], in test [18] and in test [19] was inactive. In test [20], the result was inactive. Also, in test [6], the AC50 is 100 µM (active).

As for `CC(=O)CCc1ccc2c(c1)OCO2`, the result in test [1], in test [2], in test [3], in [4], in test [5] and in [6] was inactive. Further, the outcome in test [7], in test [8], in [9], in test [10], in [11] and in test [12] was inactive. In addition, the call in [13], in test [14], in test [15], in [16], in [17] and in test [18] was inactive. The outcome in test [19] and in test [20] was inactive.

`OCC(F)(F)OC(F)(F)C(F)(F)OC(F)(F)CO`: the outcome in test [1], in test [2], in test [3], in test [4], in test [5] and in test [7] was inactive. Besides, the compound was called inactive in [8], in [9], in test [10], in [11], in test [12] and in test [13]. In addition, the outcome in [14], in [15], in [16], in test [17], in test [18] and in test [20] was inactive. Further, the AC50 in test [6] is 20 µM (active).
